In ChEMBL document CHEMBL4513216, “Probing the Open Global Health Chemical Diversity Library for Multistage-Active Starting Points for Next-Generation Antimalarials” (ACS Infect Dis, 2020):
Among all 69,000 compounds or so, about 8,600 (12%) showed an effect of 50% or more. What follows is part of a selection rich in strong results, with near analogues and random picks from the rest.

What follows are compounds tested on Plasmodium berghei (assay: Screen against P. berghei liver stage (PbLuc), transformed with Luciferase, at 10uM). Settings: tested at 10 uM.
Format: functional, HepG2
With COc1c(CNCC(=O)N2CCN(C)CC2)c(C(C)C)nn1C the INHIBITION was 42.1%.
For NC(=O)C1CNCCN1C(=O)COc1ccccc1 (centres undefined), the INHIBITION was 36%.
For O=C(NCC1CCN(Cc2cc3ccccc3[nH]2)C1)C1CCCCC1 (centres undefined), the INHIBITION was 54.1%.
Work on Cc1nc(NCCN2CCCC2=O)cc(C2CN(C)CCO2)n1 (centres undefined) yielded an INHIBITION of -17.9%.
Compound Cc1ccsc1CN1CCC(c2nnc(Cn3cccn3)n2C)CC1 has an INHIBITION of 25.4%.
COCCN1CCCn2cnc(CNC(=O)N(C)C)c2C1 was tested, and the INHIBITION was 29.8%.
COCC(=O)NCc1cc2n(n1)CCCN(Cc1ccccc1SC)C2 gave an INHIBITION of -46.2%.
Work on Cc1nnc(CN2CCCC(c3noc(C4CC4)n3)C2)o1 (centres undefined) yielded an INHIBITION of -36.3%.
CC(C)NC(=O)N1CCC(c2nnc3n2CCNC3)CC1 gave an INHIBITION of 59.8%.
For O=C(c1cccnc1)N1CC[C@H](OCC2CC2)[C@@H]1Cc1cccnc1, the INHIBITION was 34.8%.
With COc1ccc(Cl)cc1-n1cnc(CCNC(C)=O)c1 the INHIBITION was 71.5%.
In the case of CCc1nc(Nc2ccc(C(=O)NC)cc2)c2c(n1)c(C)nn2CC, the INHIBITION is reported as 18.85%.
C1CC(CN2CCO[C@H]3[C@H](OCC4CC4)CC[C@@H]32)CCO1 gave an INHIBITION of 40.9%.
With CC(c1cccnc1)N(C)Cc1csc(-c2ccccn2)n1 (centres undefined) the INHIBITION was -45.8%.
With O=C(c1cccnc1)N1CCCC(Cc2nccs2)C1 (centres undefined) the INHIBITION was -9.27%.
Compound CCN(CC)CCn1cc(NC2CCN(C(C)(C)C)CC2)cn1 has an INHIBITION of -13.1%.
Work on CCc1nc(CN2CCCC(NCc3nnc(C4CC4)n3C)C2)no1 (centres undefined) yielded an INHIBITION of 1.75%.
Work on COc1ccc(C2Nc3cc(Cl)ccc3C3=NCCN32)cc1O (centres undefined) yielded an INHIBITION of 28%.
For CN(C)CCN1C(=O)CCCC12CCCN(C(=O)c1cc[nH]n1)C2 (centres undefined), the INHIBITION was 34.5%.
Work on O[C@@H]1CCN(CC2CCOC2)[C@H]1Cc1cccnc1 (some centres undefined) yielded an INHIBITION of 23.1%.
COCc1cccc(NC(=O)NCCCN(C)S(C)(=O)=O)c1 showed an INHIBITION of -10.8%.
Work on N#CC1(NC(=O)CN2CCC(c3ccnn3CCO)CC2)CCCC1 yielded an INHIBITION of 37.9%.
Compound O=C(C1CCOCC1)N1C[C@H]2CC(OCc3ccccc3)C[C@H]2C1 (some centres undefined) has an INHIBITION of -25.3%.
Compound NC(=O)c1cccc(CS(=O)(=O)CC(O)Cn2cccn2)c1 (centres undefined) has an INHIBITION of 4.41%.
In the case of O=C(CCc1cc(O)no1)N1CCCC(OCc2cccnc2)C1 (centres undefined), the INHIBITION is reported as 23.6%.
For COc1ccccc1C1(CNCc2ccc([S+](C)[O-])cc2)CC1 (centres undefined), the INHIBITION was 1.41%.
For N#Cc1cccc(CS(=O)(=O)NC(Cc2ccccc2)C(N)=O)c1 (centres undefined), the INHIBITION was 58.1%.
CCS(=O)(=O)N1CCOC2(COCCN(C(C)=O)C2)C1 (centres undefined) was tested, and the INHIBITION was 18.7%.
With COC(=O)c1cc(NCc2cscn2)ccc1C the INHIBITION was 11.9%.
O=C(NCC1Cn2nnc(-c3ccsc3)c2CO1)N1CCCC1 (centres undefined) gave an INHIBITION of 2.26%.
Compound Cc1cccc(C(=O)N2CCN(CCOC(C)C)CC2)n1 has an INHIBITION of -49.3%.
For CCn1ccnc1CN(C)C(=O)Cn1ccc2ccccc2c1=O, the INHIBITION was 3.04%.
CCN(Cc1cccc(C(=O)Nc2cn(C)nn2)c1)[C@H]1COC[C@@H]1O was tested, and the INHIBITION was 35.7%.
CC(O)(CNC(=O)c1cccnc1-n1cccn1)c1ccco1 (centres undefined) showed an INHIBITION of 7.39%.
COCCN1CCO[C@@H]2CN(C(=O)Cc3cccc(F)c3)CC[C@@H]2C1 gave an INHIBITION of 10.5%.
CN(C)c1ccc(CNC2=NCCCN2)cc1 gave an INHIBITION of 75.8%.
O=C(C1CC1)N1CCN(C(=O)C2CC(=O)N(c3ccccc3Br)C2)CC1 (centres undefined) showed an INHIBITION of -56.4%.
With CNC(=O)[C@H]1C[C@H]2CN(C(=O)NC(C)C)C[C@@H]1O2 the INHIBITION was 57.5%.
With CCc1nc(C2CCCN2C(=O)CCc2cscn2)no1 (centres undefined) the INHIBITION was 18.2%.
Work on Cc1ccc(C(=O)N(C)Cc2nccn2CC(F)(F)F)cn1 yielded an INHIBITION of -16.8%.
With Cc1cnn(CC2CCCN2CC(=O)N(C)Cc2ccsc2)c1 (centres undefined) the INHIBITION was 34.5%.
For Cc1cccc(=O)n1CCC(=O)N1CC[C@](C)(O)[C@H](C)C1, the INHIBITION was 51.3%.
CS(=O)(=O)N1CCc2ccc(C(=O)N3CCn4ncnc4C3)cc21 was tested, and the INHIBITION was -4.68%.
Work on Cc1nc(C)n(CC2CCCN2CCOc2cccc(F)c2)n1 (centres undefined) yielded an INHIBITION of 37.9%.
Cc1nnc(CN(C)Cc2ccc(C(=O)Nc3sccc3C#N)cc2)o1 was tested, and the INHIBITION was 15.9%.
Cc1cnc(C(=O)N2CCCN(Cc3cnn(C(C)C)c3)CC2)cn1 showed an INHIBITION of 9.06%.
With CCCn1nccc1NC(=O)c1ccc(Cl)c(N2CCNC2=O)c1 the INHIBITION was 57%.
CC(C)CC(C#N)NC(=O)CCNC(=O)C(C)(C)C (centres undefined) was tested, and the INHIBITION was 55.5%.
For Cc1csc(N(C)C(=O)C(c2c(F)cccc2Cl)N(C)C)n1 (centres undefined), the INHIBITION was 9.04%.
CSCCC(=O)N1CCc2c(ncnc2N2CCOCC2)C1 gave an INHIBITION of -103%.
In the case of CN(C)C(CNC(=O)c1ccnc(-n2cncn2)c1)c1ccccc1 (centres undefined), the INHIBITION is reported as 9.34%.
O=C1CC(c2ccncc2)C2(CCN(CC3CC3)CC2)N1 (centres undefined) gave an INHIBITION of -4.32%.
Compound CC(C)(C)c1cnc(CN(Cc2cccnc2)CC2CCCO2)o1 (centres undefined) has an INHIBITION of 75.4%.
Cc1nc(CNCc2cccc(OC34CCCN(CC3)C4)c2)n[nH]1 (centres undefined) showed an INHIBITION of 31.15%.
Work on CCN(C)Cc1cccc(CNC(=O)NCCc2ccccn2)c1 yielded an INHIBITION of 51%.
With COC(=O)CC1CSCCN1C(=O)CCc1c(C)nn(C)c1C (centres undefined) the INHIBITION was 19.8%.
Compound O=C(NC1CC1)N1CCc2ncnc(-c3ccncc3)c2CC1 has an INHIBITION of -17%.
CCOCCCn1c(NC(=O)c2ccc(C)nc2)nc2ccccc21 showed an INHIBITION of 37.2%.
In the case of COc1cccc(CN2CCCC2c2c(C)nn(C)c2C)c1 (centres undefined), the INHIBITION is reported as -14.8%.
Work on COc1ccc(NC(=O)NCC(O)c2ccccc2F)c(OC)c1 (centres undefined) yielded an INHIBITION of 3.15%.
In the case of O=C(CCCc1nnc(-c2ccccc2)o1)N1CCC1, the INHIBITION is reported as 28.8%.
CC1CCCCN1CCNC(=O)c1ccn(-c2ccc(F)cc2)n1 (centres undefined) was tested, and the INHIBITION was 34.1%.
For Cc1ccc(C(=O)NCC2(O)CCOCC2)cc1F, the INHIBITION was 48.4%.
With Cc1ncsc1CN1CCn2c(COc3cccnc3)cnc2C1C (centres undefined) the INHIBITION was 58.7%.
Work on Cn1nccc1-c1nc2c(cc1C(=O)O)CCN(CC1CC1)CC2 yielded an INHIBITION of -10.3%.
Work on COCC(=O)N1CCC(c2cc3n(n2)[C@@H](C(F)(F)F)C[C@@H](C)N3)CC1 yielded an INHIBITION of 49.6%.
With O=C(NCCc1cccs1)[C@H]1CO[C@H]2CCNC[C@H]2C1 the INHIBITION was 39.8%.
c1ccc(Cc2noc(CN3CCc4cncnc4C3)n2)cc1 showed an INHIBITION of 19.6%.
In the case of CN1CCN(C(=O)c2cnn(-c3ccccc3Cl)c2)CC1, the INHIBITION is reported as 14.1%.
CC(C)NC(=O)N1CCC2(CCC(=O)N2CCN2CCCC2)CC1 showed an INHIBITION of 5.04%.
Work on CNC(=O)CCS(=O)(=O)Cc1nnnn1-c1ccccc1 yielded an INHIBITION of 31.2%.
Fc1cccc(N2CCCC3(CN(Cc4ccccn4)CCO3)C2)c1 (centres undefined) showed an INHIBITION of -9.42%.
In the case of O=C(CCc1ccccc1)N1CCCCC1Cn1cccn1 (centres undefined), the INHIBITION is reported as 29.4%.
Work on Cn1nccc1-c1nnn2c1COCC(CNCC1CC1)C2 (centres undefined) yielded an INHIBITION of 45.7%.
In the case of Fc1cc(Oc2ccc(C(F)(F)F)cn2)cc(F)c1CN1CCCC1, the INHIBITION is reported as 78.9%.
COc1ccccc1CN(CC1CCCO1)C(=O)c1csnn1 (centres undefined) showed an INHIBITION of 18.4%.
O=C(c1cc[nH]n1)N1CCCC1c1cc(Nc2ccccn2)n[nH]1 (centres undefined) showed an INHIBITION of -20.2%.
CC(O)CN1CCN(C(=O)c2ccn(-c3ccc(F)cc3)n2)CC1 (centres undefined) showed an INHIBITION of -7.35%.
COC(=O)[C@H](C)NC(=O)c1cnc(Cc2ccc(F)cc2)s1 showed an INHIBITION of 51.7%.
CN(C)C1CCN(c2cc(-c3ccccc3)nc3ccnn23)C1 (centres undefined) gave an INHIBITION of 74.9%.
With CCc1ccc(CN2CCC3(CC2)CN(c2cnn(C)c2)C(=O)CO3)o1 the INHIBITION was 34.4%.
CC(=O)N1[C@H](CN(C)C)C[C@@H]2CN(C(=O)Cc3cccs3)CC[C@@H]21 was tested, and the INHIBITION was -61.5%.
COc1nn(C)cc1C(=O)N1CCC(c2nnc(C(C)C)o2)CC1 showed an INHIBITION of 37.5%.
Work on COCc1noc(-c2ccc(N3CCC[C@H]3CO)nc2)n1 yielded an INHIBITION of 75.7%.
For CCCc1noc(CN2CCC(N(C)Cc3nnc(C4CC4)o3)C2)n1 (centres undefined), the INHIBITION was -16%.
COc1cccc(F)c1C(C)NC(=O)NCc1cnc(C)s1 (centres undefined) showed an INHIBITION of -8.66%.
Work on NS(=O)(=O)CC1CCCN(C(=O)CCCC2CCCC2)C1 (centres undefined) yielded an INHIBITION of 43.8%.
In the case of COc1cc(C)c(CN2CCc3nc4ccsc4c(=O)n3CC2)cc1C, the INHIBITION is reported as 89.3%.
Cc1ccc(N2CCC(c3[nH]ncc3Cc3ccccc3)CC2)nn1 gave an INHIBITION of 49.2%.
With NC1CCCc2c1cnn2-c1cc(F)cc(F)c1 (centres undefined) the INHIBITION was -19.1%.
CNC(=O)[C@@H]1C[C@@H]2CCN(Cc3ccoc3)C[C@H]2O1 showed an INHIBITION of 30.3%.
For CCc1ncnc2c1CCN(Cc1ccc3c(c1)OCO3)CC2, the INHIBITION was -6.39%.
O=C(c1ccoc1)N1CCC(O)(C(F)(F)F)CC1 gave an INHIBITION of 30%.
CNC(=O)[C@@H]1[C@H]2CNCCN2C[C@H]1c1ccccc1 was tested, and the INHIBITION was 11.6%.
OC1CN(Cc2ccccc2)CCN(c2ccncc2)C1 (centres undefined) was tested, and the INHIBITION was 57.6%.
CC(C)C(=O)NCCNC(=O)C12CCC(=O)N1c1cc(Cl)ccc1S2 (centres undefined) showed an INHIBITION of 57.6%.
COc1ccc(F)cc1C(=O)N1C[C@H]2CC(OC)C[C@H]2C1 (some centres undefined) gave an INHIBITION of 23.2%.
Compound Cc1nc(C)n(CC2CCCN(CCc3ccncc3)C2)n1 (centres undefined) has an INHIBITION of 24%.
For Cn1cc(C(=O)NCc2cn3c(n2)CN(C2CCOCC2)CC3)cn1, the INHIBITION was 54.7%.
COCCN1CCN(c2ccc3ccc(C(=O)NC4CC4)cn23)CC1 gave an INHIBITION of 18.6%.
CNS(=O)(=O)Cc1cccc(CNc2ccc(Cl)cn2)c1 gave an INHIBITION of 45.2%.
For O=C(CCc1ccc(-c2ccccc2)[nH]1)N1CCCC(n2ccnc2)C1 (centres undefined), the INHIBITION was 3.5625%.
CCOCC1CN(Cc2cnn(C)c2)Cc2c1cnn2CC (centres undefined) was tested, and the INHIBITION was 53.2%.
Compound COc1cccc(CNCCNS(=O)(=O)Cc2ccccc2)c1 has an INHIBITION of 30.2%.
